# Screens (PubChem BioAssay)
# In the library only some 5.8% were active in any assay of this set; here they are far more common.
# uPA surface inh: qHTS for Inhibitors of Cell Surface uPA Generation; cell surface uPA generation assay, qHTS; Potency, µM (top dose mostly 38.3 µM), most hits filed as inhibitors; 330,000 tested, 0.31% active; AID 540303, 2011; active = well fitted inhibition curve with a large enough effect; inconclusive = small, poorly fitted or top-dose-only effect; inactive = no such curve, though single readings can be large or run the other way; tested in mouse RAW 264.7 cells; note: nearly all actives have a fitted effect of over 55% in size
# TRPV1 agonist: HTS Assay for Compounds that Act as Agonists of the Vanilloid Receptor 1; Transient receptor potential cation channel subfamily V member 1 (Homo sapiens), Q8NER1; TRPV1-expressing cells, Fluo-8 calcium influx, agonist mode; activation, % at 8.33 µM; 320,000 tested, 0.19% active; AID 540275, 2011; in the data active = activation above about 80%; inconclusive = between about 30% and that limit
#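 Cells expressing TRPV1 were dye-loaded with Fluo-8 and read kinetically: 10 s baseline, 3 min after compound (agonist portion), then 2 min after EC20 capsaicin (allosteric enhancer portion). Calcium-bound dye fluorescence at 480/520 nm.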
# TRPV1 PAM: HTS Assay for Compounds that Act as Potentiators of the Vanilloid Receptor 1 | Transient receptor potential cation channel subfamily V member 1 (Homo sapiens), Q8NER1 | TRPV1-expressing cells, Fluo-8 calcium influx, capsaicin EC20 potentiation | potentiation, % at 8.33 µM | 320,000 tested, 0.02% active; in the data active = potentiation above about 80%; inconclusive = between about 30% and that limit
#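 Cells expressing TRPV1 were dye-loaded with Fluo-8 and read kinetically: 10 s baseline, 3 min after compound (agonist portion), then 2 min after EC20 capsaicin (allosteric enhancer portion). Calcium-bound dye fluorescence at 480/520 nm.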
# RORg inh: qHTS for inhibitors of ROR gamma transcriptional activity; Nuclear receptor ROR-gamma (Mus musculus), P51450; Drosophila S2 Gal4-RORgamma UAS-luciferase reporter, 20 h; Potency, µM (top dose mostly 53.6 µM), hits mostly inhibitors; 310,000 tested, 5.4% active; AID 2551, 2010; note: nearly all actives have a fitted effect of over 60% in size
# Target sequence (P51450 whole entry, looked up, the tested form may be a part): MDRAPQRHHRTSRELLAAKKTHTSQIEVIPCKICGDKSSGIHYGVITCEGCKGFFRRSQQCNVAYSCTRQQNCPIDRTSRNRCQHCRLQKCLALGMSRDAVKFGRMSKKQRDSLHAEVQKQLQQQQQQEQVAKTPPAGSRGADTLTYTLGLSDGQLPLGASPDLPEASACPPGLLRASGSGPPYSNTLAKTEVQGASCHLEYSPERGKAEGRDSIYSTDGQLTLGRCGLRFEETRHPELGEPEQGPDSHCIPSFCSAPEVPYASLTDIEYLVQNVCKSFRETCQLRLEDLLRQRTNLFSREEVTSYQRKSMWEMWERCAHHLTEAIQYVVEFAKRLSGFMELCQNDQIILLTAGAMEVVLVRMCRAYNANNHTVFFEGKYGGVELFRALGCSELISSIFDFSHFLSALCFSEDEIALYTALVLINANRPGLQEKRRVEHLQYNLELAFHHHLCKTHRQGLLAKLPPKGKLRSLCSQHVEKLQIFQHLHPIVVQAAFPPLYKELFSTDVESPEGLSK
#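 Compounds are pin-transferred onto Drosophila Schneider cells expressing a copper-inducible Gal4–ROR gamma transactivation domain fusion. After 1 hr, copper sulfate is added to 700 uM final; luciferase is read 20 hr later.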
# Gal4-VP16 FLuc: VP16 counterscreen qHTS for inhibitors of ROR gamma transcriptional activity; Potency, µM (series often up to 53.6 µM), hits mostly inhibitors; Drosophila S2 Gal4-VP16 UAS-luciferase, luminescence, 20 h; 310,000 tested, 3.5% active; AID 2546, 2010;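 note: Gal4-VP16 expression switched on by copper sulfate through the metallothionein promoter; nearly all actives have a fitted effect of over 50% in size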
# Hits are given with their value; – = inactive; ? = inconclusive; · = no result shown; [ ] = dose if it differs, or a comment. Unless noted, calls come from the whole dose curve; as a rule, active = well fitted curve in the direction sought with a large enough effect; inconclusive = small, poorly fitted or top-dose-only effect, or another doubt; inactive = no such curve, though single readings can be large; an effect the other way counts as inactive or inconclusive.
SMILES,uPA surface inh,TRPV1 agonist,TRPV1 PAM,RORg inh,Gal4-VP16 FLuc
Cc1cc(=O)n2[nH]c(-c3ccc(C(C)(C)C)cc3)cc2n1,·,–,–,?,22µM
Cc1ccccc1CSCC(=O)NC(=O)NCc1ccco1,–,–,–,–,?
O=NNc1nc2ccccc2n1Cc1ccccc1,?,–,–,1.78µM,2.82µM
CN(c1ccccc1)S(=O)(=O)c1ccc(C(=O)Nc2nnc(-c3ccco3)o2)cc1,–,–,–,0.708µM,1.12µM
Cc1ccc2nc(SC(C(=O)Nc3ccc(F)cc3)c3ccccc3)[nH]c2c1 (stereo not drawn),–,?,–,13µM,?
CCCOCC(C)OCC(C)O (stereo not drawn),·,·,·,–,–
COc1cccc2cc(C(=O)NCc3ccc(Cl)cc3)c(=N)oc12,–,–,–,0.089µM,?
O=C(O)C1C2C=CC(C2)C1C(=O)NC(c1ccccc1)c1ccccc1 (stereo not drawn),·,–,–,–,–
Cc1cccc(Cl)c1OCCCCn1ccnc1,·,–,–,16µM,–
CC(C)C(=O)N1CCN(c2ccc(NC(=S)NC(=O)c3cc4ccccc4o3)cc2)CC1,–,–,–,5µM,?
O=C(Cc1ccccc1Cl)c1ccccc1,–,·,·,·,·
Cc1nn(C)c(C(=O)NNC(=S)NC2CCCCC2)c1Br,–,–,–,?,?
Cc1ccc(C2=NN(C(=O)c3ccco3)C(O)(C(F)(F)F)C2)cc1 (stereo not drawn),–,–,–,?,?
Cc1ccc(C)c(C(=O)COc2ccccc2[N+](=O)[O-])c1,–,–,–,–,13µM
OCC(CO)(CO)N=Cc1c(O)ccc2ccccc12,–,–,–,–,–
COc1cccc(C(=O)NC(=S)Nc2ccccc2N2CCCC2)c1,–,–,–,4µM,13µM
CCN1/C(=C2\SC(=S)N(Cc3ccccc3)C2=O)Sc2ccccc21,–,–,–,–,–
N#Cc1ccc(C23CC4(C2)[C@H](CN(Cc2cccnc2)[C@@H]4c2ccccc2)C3c2ccc(C(F)(F)F)cc2)cc1 (stereo partly drawn),·,·,·,–,–
COc1ccc(C(=O)/C=C2/C(=O)Nc3ccccc32)c(OC)c1,–,–,–,?,?
Cc1ccc(/C=N/NC(=O)c2cccc(S(=O)(=O)Nc3ccccc3Cl)c2)o1,–,–,–,13µM,?
Cc1ccccc1OCCn1c(=S)[nH]c2ccccc21,–,–,–,2.5µM,4.5µM
Cc1ccc(O)c(C(=O)CC(=O)c2ccccc2Cl)c1,–,–,–,7.1µM,13µM
O=C(CN(c1ccc(Cl)cc1)S(=O)(=O)c1ccc(Cl)c([N+](=O)[O-])c1)NCCc1ccc(F)cc1,–,–,–,7.9µM,7.1µM
CCCOC(=O)Nc1nnc(CCC)s1,·,–,–,–,?
CSCc1nc2scc(-c3ccccc3)c2c(=O)[nH]1,–,–,–,–,–
SMILES,uPA surface inh,TRPV1 agonist,TRPV1 PAM,RORg inh,Gal4-VP16 FLuc
COc1ccc(CC(=O)Nc2cccc(-c3nnc(-c4cccc(C)c4)o3)c2)cc1OC,–,?,–,?,7.94µM
Cn1c(NC(=O)c2ccccc2F)c(-c2cccs2)c(=O)c2ccccc21,–,–,–,–,?
Cc1ccc2nc(Nc3nc(C)cc(C(F)(F)F)n3)nc(C)c2c1,–,–,–,–,?
CCn1nc(C(=O)Nc2ccc(Cl)c(S(=O)(=O)N3CCOCC3)c2)c2ccccc2c1=O,–,–,–,·,·
CC(C)N(Cc1cn(C)nc1-c1cccc(Cl)c1)Cc1nccn1C,–,–,–,7.9µM,?
CC12CCC(=O)N1C(C(=O)NCCc1ccc(F)cc1)CS2 (stereo not drawn),–,·,·,·,·
CCN(CC(=O)NC(=O)NCc1ccco1)Cc1nc2ccccc2c(=O)[nH]1,–,–,–,0.56µM,1.1µM
O=C(NCc1ccccn1)c1nc(-c2ccc(C(F)(F)F)cc2)no1,–,?,–,–,–
O=C(NC(=S)NNC(=O)c1ccccc1O)c1ccc(F)cc1,–,–,–,–[1.91 µM],?
CC(=O)n1cc(N(C(=O)CCl)c2ccc(C)cc2)c2ccccc21,–,–,–,11µM,?
COc1cc(/C=N/NC(=O)c2ccc3c(c2)OCO3)ccc1O,?,?,–,8.91µM,7.08µM
Fc1ccc(NC(=S)NCc2ccccn2)cc1,–,–,–,10µM,?
CC(C)[C@@H](CC(=O)N[C@@H]1CCCC[C@H]1C(=O)N[C@H](CC(=O)N[C@@H](CCC(=O)O)CC(=O)O)Cc1ccccc1)NC(=O)C[C@H](Cc1ccccc1)NC(=O)[C@@H]1CNCC[C@H]1N,·,·,·,–,–
O=c1[nH]c(Cc2ccccn2)nc2scc(-c3ccccc3Cl)c12,–,–,–,6.31µM,11.2µM
Clc1ccccc1OCCCCn1ccnc1,·,–,–,–[0.365 µM],·
CCN(CC)c1ccc(NC(=O)c2ccc3c(c2)OCO3)c(C)c1,–,82,–,·,·
O=C1CSC(=S)N1/N=C/c1cccc(C(F)(F)F)c1,–,–,–,7.9µM,?
Cc1nn(-c2ccccc2)c(N2CCCC2)c1/C=N/O,·,–,–,–,–
COc1ccc2c(c1)O[C@H](c1ccc3c(c1)OCO3)[C@@H](OC(=O)Nc1ccc(OC(F)F)cc1)C2=O,·,·,·,–,–
O=C(N/N=C/c1ccccc1OC(=O)c1ccc2c(c1)OCO2)c1cccc(F)c1,–,–,–,12.6µM,?
Oc1ccc2ccccc2c1/C=N/c1nccs1,–,–,–,–,–
CN(c1ccccc1)S(=O)(=O)c1cccc(NC(=O)CSc2n[nH]c(N)n2)c1,–,–,–,?,7.08µM
C[C@@H]1CNCCN1S(=O)(=O)c1cccc2cnccc12,·,·,·,?,25.1µM
O=C(CSCc1ccccc1Br)NNC(=S)NCc1ccco1,–,–,–,?,10µM
Cc1cc(C)c2oc(-c3ccc(C)c(NC(=S)NC(=O)c4cccs4)c3)nc2c1,–,–,–,2µM,?
Cc1nn(Cc2c(Cl)cccc2Cl)c(C)c1NC(=O)c1cc(C(C)C)on1,3.2µM,·,·,?,?
CCn1cc(C(=O)N2CCCC2)c(=O)c2cc(S(=O)(=O)N3CCC(C)CC3)ccc21,–,–,–,–,–
S=c1[nH]nc(-c2ccccn2)n1/N=C/c1c(Cl)cccc1Cl,–,–,?,?,–
Cc1ccn2c(NC3CCCCC3)c(C)nc2c1,·,–,–,13µM,?
CC(=O)c1ccc(-c2cc(C3C4C=CCC(C)C4C(=O)N3Cc3ccccc3)ccc2F)cc1 (stereo not drawn),·,·,·,–,–
